In experiment [1] the target is Oxysterols receptor LXR-alpha (Homo sapiens) (UniProt Q13133). The experiment in a line: ATG_LXRa_TRANS: Attagene TRANS-FACTORIAL HepG2 Assay for human Liver X Receptor alpha (LXRa) (AID 2282980; active = hit-call score of the fitted dose curve at least 0.9, where 1 is the maximum). The conditions noted are these: HepG2 Attagene TRANS reporter, LXRa transactivation. Summed up:
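HepG2 cells were transiently transfected with multiplexed reporter units driven by chimeric LXRa–GAL4 fusion proteins, then dosed for 24 h. Reporter mRNA was quantified by RT-PCR, fluorescent labelling and capillary electrophoresis; gain of signal fitted against DMSO baseline.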

Experiment [2] deals with Oxysterols receptor LXR-beta (Homo sapiens) (UniProt P55055). The experiment in a line: ATG_LXRb_TRANS: Attagene TRANS-FACTORIAL HepG2 Assay for human Liver X Receptor beta (LXRb) (AID 2282981; active = hit-call score of the fitted dose curve at least 0.9, where 1 is the maximum). To be noted: HepG2 Attagene TRANS GAL4-LXRb reporter, mRNA. Summed up:
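HepG2 cells transiently transfected with multiple reporter transcription units carrying chimeric NR-Gal4 proteins acting on GAL4-UAS reporters; compound exposure 24 h. Reporter mRNA quantified by RT-PCR, 6-FAM labelling, HpaI digestion and capillary electrophoresis; gain of signal versus DMSO.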

Experiment [3] has as its target Hepatocyte nuclear factor 4-alpha (Homo sapiens) (UniProt P41235). The experiment in a line: ATG_HNF4a_TRANS: Attagene TRANS-FACTORIAL HepG2 Assay for human Hepatocyte Nuclear Factor 4 alpha (HNF4a) (AID 2282982; active = hit-call score of the fitted dose curve at least 0.9, where 1 is the maximum). To be noted: HepG2 HNF4a transactivation reporter, mRNA readout. Summed up: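 HepG2 cells transiently transfected with multiplexed GAL4-UAS reporter units responsive to chimeric NR-GAL4 proteins; compound exposure 24 h. Reporter mRNA quantified by RT-PCR, 6-FAM labelling, HpaI digestion and capillary electrophoresis; gain of signal versus DMSO baseline.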

The nature of experiment [4]: ATG_M_32_TRANS: Attagene TRANS-FACTORIAL HepG2 Assay for M32 Transcription Factor (Internal Marker) (AID 2282984; active = hit-call score of the fitted dose curve at least 0.9, where 1 is the maximum). The conditions noted are these: HepG2 Attagene TRANS M32 internal marker reporter. Summed up:
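HepG2 cells transiently transfected with multiple GAL4-UAS reporter transcription units, dosed for 24 hours; reporter mRNA quantified by RT-PCR, 6-FAM primer extension, HpaI digestion and capillary electrophoresis. Gain-of-signal fitted versus DMSO baseline; internal background-control marker.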

Experiment [5] has as its target Transcriptional activator Myb (Homo sapiens) (UniProt P10242). The experiment in a line: ATG_Myb_CIS: Attagene CIS-FACTORIAL HepG2 Assay for human Myeloblastosis (Myb) Proto-Oncogene Transcription Factor (AID 2282986). The conditions noted are these: HepG2 Attagene CIS-FACTORIAL Myb reporter transcription; actives raise or lower the signal. Summed up: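 Transiently transfected HepG2 cells carrying a multiplexed cis-promoter reporter set report endogenous Myb activity after 24 h compound exposure. Reporter mRNA is read by RT-PCR with capillary electrophoresis of fluorescent products, fitted bidirectionally against DMSO.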

Experiment [6] is described as follows: ATG_NFI_CIS: Attagene CIS-FACTORIAL HepG2 Assay for human Nuclear Factor I (NFI) (AID 2282989). The conditions noted are these: HepG2 cis-regulatory reporter, NFI response element transcription; actives raise or lower the signal. A digest of the protocol:
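Reporter transcripts were measured by RT-PCR with fluorescent primer extension and capillary electrophoresis 24 h post-treatment. HepG2 cells carried transiently transfected cis-regulated reporter constructs reporting endogenous factor activity; gain or loss fitted against DMSO baseline.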

Experiment [7] deals with Myc proto-oncogene protein (Homo sapiens) (UniProt P01106). The experiment is described as follows: ATG_Myc_CIS: Attagene CIS-FACTORIAL HepG2 Assay for human Myelocytomatosis (Myc) Proto-Oncogene Transcription Factor (AID 2282990). The conditions noted are these: HepG2, Attagene cis-reporter transcription factor activity; actives raise or lower the signal. Summed up:
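DMSO-normalised, bidirectionally fitted reporter mRNA signal. HepG2 cells transfected with cis reporter constructs, treated 24 h; transcripts detected by RT-PCR, 6-FAM primer extension and CE.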

Experiment [8] is described as follows: ATG_NF_kB_CIS: Attagene CIS-FACTORIAL HepG2 Assay for human Nuclear Factor Kappa B (NF-kB) (AID 2282991). To be noted: HepG2 Attagene cis-factorial NF-kB reporter mRNA; actives raise or lower the signal. Summed up: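 HepG2 cells transfected with cis-promoter-driven reporter units, so endogenous transcription factor activity is measured. Reporter mRNA quantified 24 h after dosing by RT-PCR and capillary electrophoresis, with bidirectional fitting against DMSO.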

The nature of experiment [9]: ATG_NRF2_ARE_CIS: Attagene CIS-FACTORIAL HepG2 Assay for human Nuclear Factor Erythroid 2 Related Factor 2 (NFR2) response to Antioxidant Response Elements (ARE) (AID 2282992).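 As to AC50: reporter mRNA level measured by RT-PCR and capillary electrophoresis fluorescence.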 The conditions noted are these: HepG2 Attagene ARE/NRF2 reporter, transcription factor activity; actives raise or lower the signal. A digest of the protocol:
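Transient MRTU transfection of HepG2; 24 h compound exposure; TriZol RNA, RT with oligo(dT), PCR, 6-FAM primer extension, HpaI cut, CE. Bidirectional fit vs DMSO.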

Experiment [10] can be described thus: ATG_Oct_MLP_CIS: Attagene CIS-FACTORIAL HepG2 Assay for human Octamer-Binding Transcription Factor (Oct) (AID 2282993). The conditions noted are these: HepG2 Attagene cis-factorial Oct reporter, mRNA; actives raise or lower the signal. Summed up:
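Readout is reporter transcript level from RT-PCR with fluorescent primer extension and capillary electrophoresis, fitted in both directions against DMSO. Transfected HepG2 reporter units report endogenous factor activity after 24 h dosing.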

Experiment [11] can be described thus: BSK_3C_TissueFactor: BioMAP Diversity Plus: 3C Assay for Tissue Factor Biomarker Activity (AID 2282997). The conditions noted are these: BioMAP 3C HUVEC, tissue factor biomarker readout; actives raise or lower the signal. A digest of the protocol: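 Primary human umbilical vein endothelial cells in the 3C system were exposed to test chemical for 24 h, then Tissue Factor measured by ELISA. Activity was fitted bidirectionally against DMSO as negative control and baseline.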

A short description of experiment [12]: BSK_3C_uPAR: BioMAP Diversity Plus: 3C Assay for Urokinase-type plasminogen activator receptor (uPAR) Biomarker Activity (AID 2282998). The conditions noted are these: BioMAP 3C HUVEC, uPAR biomarker ELISA; actives raise or lower the signal. A digest of the protocol: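 Cell-surface uPAR on HUVEC (3C system) read by ELISA at 24 h post-treatment, with DMSO as baseline and fitting in both directions. Parallel cultures stained with SRB to flag overt cytotoxicity.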
(In general: ELISA stands for enzyme-linked immunosorbent assay.)

Experiment [13] has as its target Glucocorticoid receptor (Homo sapiens) (UniProt P04150). The experiment in a line: ATG_GR_TRANS: Attagene TRANS-FACTORIAL HepG2 Assay for human Glucocorticoid Receptor (GR) (AID 2282978; active = hit-call score of the fitted dose curve at least 0.9, where 1 is the maximum;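 also: activators score as hits since higher reporter transcript over DMSO is fitted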). To be noted: HepG2 Attagene TRANS GR reporter, mRNA transcription. A digest of the protocol: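 HepG2 cells transiently transfected with GAL4-UAS reporter units and exogenous GR-Gal4 chimera, dosed 24 h. Reporter mRNA by RT-PCR, FAM labeling, HpaI digest and capillary electrophoresis; gain-of-signal fit versus DMSO.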

Experiment [14] can be described thus: ATG_M_06_TRANS: Attagene TRANS-FACTORIAL HepG2 Assay for M06 Transcription Factor (Internal Marker) (AID 2282983; active = hit-call score of the fitted dose curve at least 0.9, where 1 is the maximum). To be noted: HepG2 Attagene TRANS M06 internal marker reporter. Summed up: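 HepG2 cells transiently transfected with multiplexed GAL4-UAS reporter transcription units; after 24 h compound exposure, reporter mRNA measured by RT-PCR, FAM-labelled primer extension, HpaI digestion and capillary electrophoresis. Gain-of-signal fitted versus DMSO baseline; background control readout.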

Experiment [15] has as its target Nuclear receptor subfamily 4 group A member 2 (Homo sapiens) (UniProt P43354). The experiment is described as follows: ATG_NURR1_TRANS: Attagene TRANS-FACTORIAL HepG2 Assay for human Nuclear Receptor Related Protein 1 (NURR1) (AID 2282985; active = hit-call score of the fitted dose curve at least 0.9, where 1 is the maximum). The conditions noted are these: HepG2 Attagene TRANS reporter, mRNA readout. A digest of the protocol: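 HepG2 cells transiently transfected with GAL4-UAS reporter units and chimeric NR-Gal4 constructs; chemical exposure 24 h. Reporter mRNA quantified by RT-PCR, fluorescent labelling and capillary electrophoresis; gain of signal fitted relative to DMSO baseline.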

Experiment [16] concerns the target Nuclear respiratory factor 1 (Homo sapiens) (UniProt Q16656). The experiment is described as follows: ATG_NRF1_CIS: Attagene CIS-FACTORIAL HepG2 Assay for human Nuclear Respiratory Factor 1 (NRF1) Orphan Gene (AID 2282987). To be noted: HepG2 NRF1 cis-element reporter, Attagene multiplex; actives raise or lower the signal. Summed up:
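HepG2 cells transiently transfected with multiple cis-regulated reporter units, exposed 24 h. Reporter mRNAs measured by RT-PCR, fluorescent labelling, HpaI digestion and capillary electrophoresis; bidirectional fitting against DMSO.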

For experiment [17], the target named is Cellular tumor antigen p53 (Homo sapiens) (UniProt P04637). The experiment is described as follows: ATG_p53_CIS: Attagene CIS-FACTORIAL HepG2 Assay for human p53 Transcription Factor (AID 2282994). To be noted: HepG2 p53 cis-element reporter, Attagene mRNA; actives raise or lower the signal. A digest of the protocol: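 HepG2, transient MRTU transfection (cis promoter elements, endogenous TFs); 24 h dosing; RNA isolation, RT-PCR, 6-FAM primer extension, HpaI digest, CE fluorescence; bidirectional fit vs DMSO.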
Sequence of Cellular tumor antigen p53 (Homo sapiens) (P04637 whole entry, looked up): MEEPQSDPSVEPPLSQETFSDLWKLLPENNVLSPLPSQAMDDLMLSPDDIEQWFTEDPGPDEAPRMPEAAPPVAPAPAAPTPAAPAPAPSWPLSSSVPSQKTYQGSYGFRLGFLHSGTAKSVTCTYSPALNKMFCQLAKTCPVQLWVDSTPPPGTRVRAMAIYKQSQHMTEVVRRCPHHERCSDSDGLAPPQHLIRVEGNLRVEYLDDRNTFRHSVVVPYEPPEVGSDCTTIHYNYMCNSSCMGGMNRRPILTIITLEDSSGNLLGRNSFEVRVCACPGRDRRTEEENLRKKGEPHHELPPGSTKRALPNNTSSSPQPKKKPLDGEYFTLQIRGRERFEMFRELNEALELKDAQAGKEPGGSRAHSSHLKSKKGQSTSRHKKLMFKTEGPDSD

Experiment [18] concerns the target Bile acid receptor (Homo sapiens) (UniProt Q96RI1). The experiment in a line: ATG_FXR_TRANS: Attagene TRANS-FACTORIAL HepG2 Assay for Farnesoid X Receptor (FXR) (AID 2282979; active = hit-call score of the fitted dose curve at least 0.9, where 1 is the maximum;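 also: hits raise reporter mRNA above DMSO so AC50 marks FXR activation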). The conditions noted are these: HepG2 Attagene TRANS FXR-GAL4 reporter transcription. A digest of the protocol:
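HepG2 cells transiently transfected with reporter constructs in which a chimeric FXR-GAL4 protein drives a GAL4-UAS reporter; 24 h compound exposure. Reporter mRNA measured by RT-PCR, FAM labelling, HpaI digestion and capillary electrophoresis; gain-of-signal versus DMSO.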

Records with an inconclusive call do not appear. Activity calls are given as the source filed them. The calls were made as follows, unless noted: active = hit-call score of the fitted dose curve at least 0.9, where 1 is the maximum; inactive = score below 0.9.

Sequence of Nuclear receptor subfamily 4 group A member 2 (Homo sapiens) (P43354 whole entry, looked up, the tested form may be a part): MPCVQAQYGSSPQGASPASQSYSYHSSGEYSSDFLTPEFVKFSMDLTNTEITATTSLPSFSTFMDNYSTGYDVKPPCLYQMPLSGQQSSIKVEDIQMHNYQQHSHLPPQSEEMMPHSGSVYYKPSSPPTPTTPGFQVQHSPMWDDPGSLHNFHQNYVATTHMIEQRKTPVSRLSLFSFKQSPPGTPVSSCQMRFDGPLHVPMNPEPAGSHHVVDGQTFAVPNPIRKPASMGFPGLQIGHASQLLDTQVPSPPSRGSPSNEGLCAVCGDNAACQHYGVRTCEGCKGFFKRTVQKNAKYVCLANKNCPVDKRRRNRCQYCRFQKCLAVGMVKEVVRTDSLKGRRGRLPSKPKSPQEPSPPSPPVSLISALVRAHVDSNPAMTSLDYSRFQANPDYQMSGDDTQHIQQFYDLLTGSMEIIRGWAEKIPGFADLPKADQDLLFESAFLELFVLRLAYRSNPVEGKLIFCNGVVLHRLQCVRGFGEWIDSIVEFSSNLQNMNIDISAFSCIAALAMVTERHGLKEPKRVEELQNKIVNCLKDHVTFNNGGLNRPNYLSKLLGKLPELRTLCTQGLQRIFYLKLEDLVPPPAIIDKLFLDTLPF
Sequence of Oxysterols receptor LXR-alpha (Homo sapiens) (Q13133 whole entry, looked up, the tested form may be a part): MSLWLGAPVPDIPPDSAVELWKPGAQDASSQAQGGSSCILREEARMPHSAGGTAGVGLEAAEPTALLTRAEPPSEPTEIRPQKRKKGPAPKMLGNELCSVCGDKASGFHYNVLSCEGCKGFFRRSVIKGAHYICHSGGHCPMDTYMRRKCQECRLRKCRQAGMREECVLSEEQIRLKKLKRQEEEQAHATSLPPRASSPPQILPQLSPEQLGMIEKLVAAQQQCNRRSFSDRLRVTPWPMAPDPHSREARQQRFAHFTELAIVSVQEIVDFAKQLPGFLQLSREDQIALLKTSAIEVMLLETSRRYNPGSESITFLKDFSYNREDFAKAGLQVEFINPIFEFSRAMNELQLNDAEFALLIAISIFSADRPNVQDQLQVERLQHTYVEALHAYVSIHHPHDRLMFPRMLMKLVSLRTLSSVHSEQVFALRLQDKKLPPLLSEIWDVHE
Sequence of Myc proto-oncogene protein (Homo sapiens) (P01106 whole entry, looked up): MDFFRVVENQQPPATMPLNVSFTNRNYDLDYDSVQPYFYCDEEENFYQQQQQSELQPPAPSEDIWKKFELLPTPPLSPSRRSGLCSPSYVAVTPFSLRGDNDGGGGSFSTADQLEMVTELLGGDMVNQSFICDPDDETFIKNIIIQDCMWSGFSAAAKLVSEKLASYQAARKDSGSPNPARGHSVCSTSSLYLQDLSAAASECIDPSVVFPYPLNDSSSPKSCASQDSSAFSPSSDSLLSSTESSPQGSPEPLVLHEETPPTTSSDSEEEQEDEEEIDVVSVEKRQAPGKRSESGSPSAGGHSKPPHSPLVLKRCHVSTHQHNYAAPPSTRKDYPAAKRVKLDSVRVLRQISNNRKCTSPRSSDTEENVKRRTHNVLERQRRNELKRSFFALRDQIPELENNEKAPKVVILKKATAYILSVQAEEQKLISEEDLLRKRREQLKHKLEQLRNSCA
Sequence of Hepatocyte nuclear factor 4-alpha (Homo sapiens) (P41235 whole entry, looked up, the tested form may be a part): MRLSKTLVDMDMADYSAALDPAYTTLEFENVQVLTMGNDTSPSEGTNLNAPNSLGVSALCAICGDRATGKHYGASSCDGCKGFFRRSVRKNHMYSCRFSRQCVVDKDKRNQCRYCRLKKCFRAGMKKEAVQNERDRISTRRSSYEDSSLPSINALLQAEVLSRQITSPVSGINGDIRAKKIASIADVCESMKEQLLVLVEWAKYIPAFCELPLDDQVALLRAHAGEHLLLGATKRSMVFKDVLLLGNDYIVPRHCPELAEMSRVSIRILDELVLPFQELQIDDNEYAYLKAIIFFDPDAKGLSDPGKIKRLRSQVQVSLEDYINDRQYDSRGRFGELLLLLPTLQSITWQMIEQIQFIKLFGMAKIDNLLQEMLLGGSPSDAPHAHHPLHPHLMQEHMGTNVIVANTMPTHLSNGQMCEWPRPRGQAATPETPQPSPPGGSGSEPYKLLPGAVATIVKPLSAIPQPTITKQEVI
Sequence of Nuclear respiratory factor 1 (Homo sapiens) (Q16656 whole entry, looked up): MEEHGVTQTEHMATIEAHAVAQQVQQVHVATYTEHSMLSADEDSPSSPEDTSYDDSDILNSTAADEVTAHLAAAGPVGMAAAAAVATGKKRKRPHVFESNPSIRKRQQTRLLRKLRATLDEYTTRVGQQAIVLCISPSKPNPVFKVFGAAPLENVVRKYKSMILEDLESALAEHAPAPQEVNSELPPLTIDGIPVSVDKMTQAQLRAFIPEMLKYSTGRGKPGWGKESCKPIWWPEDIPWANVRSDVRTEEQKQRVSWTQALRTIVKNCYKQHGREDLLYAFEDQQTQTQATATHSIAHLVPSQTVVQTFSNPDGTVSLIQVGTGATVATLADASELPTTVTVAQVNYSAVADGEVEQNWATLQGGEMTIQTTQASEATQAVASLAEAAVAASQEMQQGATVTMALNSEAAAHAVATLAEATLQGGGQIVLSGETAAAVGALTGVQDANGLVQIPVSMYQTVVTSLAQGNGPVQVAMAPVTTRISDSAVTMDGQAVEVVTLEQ
Sequence of Oxysterols receptor LXR-beta (Homo sapiens) (P55055 whole entry, looked up, the tested form may be a part): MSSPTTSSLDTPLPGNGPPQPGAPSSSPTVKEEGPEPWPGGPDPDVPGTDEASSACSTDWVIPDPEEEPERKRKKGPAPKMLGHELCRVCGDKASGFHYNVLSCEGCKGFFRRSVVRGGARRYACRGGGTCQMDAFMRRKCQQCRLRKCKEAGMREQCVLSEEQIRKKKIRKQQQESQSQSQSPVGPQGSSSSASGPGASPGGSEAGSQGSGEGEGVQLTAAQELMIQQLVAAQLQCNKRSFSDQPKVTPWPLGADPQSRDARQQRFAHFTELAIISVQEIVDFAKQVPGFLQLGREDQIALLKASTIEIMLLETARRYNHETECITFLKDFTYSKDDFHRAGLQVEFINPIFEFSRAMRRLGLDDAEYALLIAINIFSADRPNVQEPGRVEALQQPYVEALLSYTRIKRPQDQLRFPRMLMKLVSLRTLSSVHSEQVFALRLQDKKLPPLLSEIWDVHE
Sequence of Transcriptional activator Myb (Homo sapiens) (P10242 whole entry, looked up): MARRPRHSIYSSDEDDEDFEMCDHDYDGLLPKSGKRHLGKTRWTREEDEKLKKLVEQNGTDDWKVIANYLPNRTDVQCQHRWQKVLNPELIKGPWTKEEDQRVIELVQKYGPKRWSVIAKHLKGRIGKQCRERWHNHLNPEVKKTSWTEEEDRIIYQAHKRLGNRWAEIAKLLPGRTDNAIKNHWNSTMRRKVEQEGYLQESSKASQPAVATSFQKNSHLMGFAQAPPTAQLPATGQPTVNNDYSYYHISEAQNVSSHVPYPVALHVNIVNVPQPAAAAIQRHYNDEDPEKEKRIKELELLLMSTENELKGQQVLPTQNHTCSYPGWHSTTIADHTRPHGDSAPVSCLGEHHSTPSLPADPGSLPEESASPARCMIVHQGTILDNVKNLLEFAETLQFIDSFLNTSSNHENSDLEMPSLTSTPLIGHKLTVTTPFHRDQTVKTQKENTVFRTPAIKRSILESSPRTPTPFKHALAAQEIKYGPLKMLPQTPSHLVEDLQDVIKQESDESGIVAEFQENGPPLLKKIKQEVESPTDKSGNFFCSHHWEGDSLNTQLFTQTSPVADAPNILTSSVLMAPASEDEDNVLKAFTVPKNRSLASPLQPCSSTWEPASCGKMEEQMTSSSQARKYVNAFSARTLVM
Sequence of Glucocorticoid receptor (Homo sapiens) (P04150 whole entry, looked up, the tested form may be a part): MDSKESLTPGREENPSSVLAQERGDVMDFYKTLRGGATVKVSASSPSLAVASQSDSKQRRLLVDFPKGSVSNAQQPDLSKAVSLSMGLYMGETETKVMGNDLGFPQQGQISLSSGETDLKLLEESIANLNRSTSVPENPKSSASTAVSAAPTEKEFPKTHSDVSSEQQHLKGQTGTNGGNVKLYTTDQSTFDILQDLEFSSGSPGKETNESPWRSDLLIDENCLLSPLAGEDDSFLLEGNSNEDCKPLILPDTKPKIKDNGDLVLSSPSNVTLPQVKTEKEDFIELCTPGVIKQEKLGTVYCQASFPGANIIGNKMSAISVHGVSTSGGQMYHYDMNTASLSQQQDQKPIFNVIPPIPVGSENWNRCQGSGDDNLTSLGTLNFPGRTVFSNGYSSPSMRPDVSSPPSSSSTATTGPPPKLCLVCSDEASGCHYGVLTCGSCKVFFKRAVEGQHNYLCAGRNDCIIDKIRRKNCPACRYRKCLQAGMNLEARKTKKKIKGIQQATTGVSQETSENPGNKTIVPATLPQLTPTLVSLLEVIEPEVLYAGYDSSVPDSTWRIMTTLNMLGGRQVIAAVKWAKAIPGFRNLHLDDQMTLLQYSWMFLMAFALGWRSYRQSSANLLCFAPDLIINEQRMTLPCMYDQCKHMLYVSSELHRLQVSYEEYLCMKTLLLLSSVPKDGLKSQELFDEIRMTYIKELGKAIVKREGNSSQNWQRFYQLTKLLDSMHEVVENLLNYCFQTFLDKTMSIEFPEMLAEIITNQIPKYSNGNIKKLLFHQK

With `CCCCOC(=O)c1ccccc1C(=O)O`, the molecule was classed as inactive in [1], in experiment [2], in [3], in [4], in experiment [5] and in experiment [6]. Besides, the call in [7], in experiment [8], in experiment [9], in experiment [10], in [11] and in experiment [12] was inactive.

In general, AC50 refers to the concentration at which the activity in the assay is half-maximal. As to `CCOP(=S)(OCC)Oc1cc(C)nc(C(C)C)n1`, the call in experiment [13], in experiment [1], in experiment [2], in experiment [14], in experiment [15] and in [5] was inactive. In addition, the outcome in experiment [16], in experiment [6], in [7], in [8], in experiment [10] and in experiment [11] was inactive. Further, the result in experiment [12] was inactive. Besides, in [9], the AC50 was 15.9 µM (active).

Regarding `CC(C)[C@H](C(=O)O[C@H](C#N)c1cccc(Oc2ccccc2)c1)c1ccc(Cl)cc1`, the call in experiment [3], in experiment [5], in [6], in [7], in experiment [8] and in [10] was inactive. Also, the molecule was called inactive in experiment [17], in experiment [11] and in experiment [12]. For the same molecule, the AC50 in experiment [9] is 0.938 µM (active).

Regarding `CCc1cnc(C2=NC(C)(C(C)C)C(=O)N2)c(C(=O)O)c1` (stereo unspecified), the molecule was classed as inactive in [13], in experiment [1], in experiment [2], in experiment [14], in experiment [5] and in [16]. The call in [6], in experiment [7], in experiment [9], in [10], in experiment [11] and in experiment [12] was inactive.

For `C[Si](Cn1cncn1)(c1ccc(F)cc1)c1ccc(F)cc1`, the outcome in experiment [1], in [2], in [3], in experiment [14], in experiment [4] and in experiment [15] was inactive. Further, the molecule was called inactive in experiment [5], in experiment [6], in experiment [7], in experiment [11] and in experiment [12]. In addition, the results for the AC50 in experiment [16], in experiment [9] and in [10] were 73.7 µM (active), 11.8 µM (active) and 39.1 µM (active), respectively.

In the case of `C[N+]1(C)CCCCC1`, the result in [1], in experiment [2], in experiment [3], in experiment [15], in experiment [5] and in experiment [6] was inactive. Further, the outcome in [7], in experiment [8], in [9], in experiment [10], in experiment [17] and in [11] was inactive. In addition, the outcome in experiment [12] was inactive.

For `CCCOc1nn(C(=O)NS(=O)(=O)c2ccccc2C(=O)OC)c(=O)n1C`, the call in experiment [13], in experiment [2], in experiment [3], in experiment [15], in [5] and in [6] was inactive. Besides, the molecule was classed as inactive in [7], in experiment [8], in experiment [9], in experiment [10] and in [11]. In experiment [12], the AC50 is 0.0593 µM (active).

Regarding `CNC(=O)ON=C(C)SC`, the molecule was called inactive in experiment [13], in experiment [1], in [2], in [3], in experiment [4] and in experiment [5]. Also, the outcome in [16], in experiment [6], in experiment [7], in experiment [8], in experiment [9] and in [10] was inactive. Also, the molecule was classed as inactive in experiment [17], in experiment [11] and in experiment [12].

As to `CCC(CC)Nc1c([N+](=O)[O-])cc(C)c(C)c1[N+](=O)[O-]`, the call in experiment [18], in experiment [2], in experiment [14], in [4], in experiment [15] and in [5] was inactive. The outcome in experiment [6], in [7], in experiment [8], in experiment [10], in experiment [11] and in experiment [12] was inactive. Also, the AC50 in experiment [9] was 14.4 µM (active).

Take `CSc1nc(NC(C)C)nc(NC(C)C)n1`: the molecule was classed as inactive in experiment [1], in [2], in [4], in [15], in [5] and in [6]. The result in experiment [7], in experiment [10], in experiment [11] and in experiment [12] was inactive. The AC50 in [9] is 10 µM (active).

The record behind these values is PubChem BioAssay (EPA / NIEHS).
